19 molecules from PubChem BioAssay can be followed below.

A short description of assay [1]: viability loss with induced miR-34 in A549 – imaging, A549 dox-inducible miR-34, nuclei and caspase counts, primary screen (AID 1347080). The note with it: A549 miR-34 inducible, Hoechst nuclei count, 48 h.
The nature of assay [2]: blockers of cellular phospholipid synthesis – cell-based, LOPAC library, screen 4, primary screen (AID 1347384; call rule not given here). As to conditions: animal cells, phospholipid biosynthesis inhibition screen; at 10 µM.
Assay [3] in a line: MELAS cybrid and Rieske KO viability enhancers – cell-based, MELAS cybrids, Rieske KO mouse fibroblasts, CellTiter-Glo, primary screen (AID 1508586;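 active = mean z-score across replicates of 1.96 or higher in either the MELAS or the Rieske mutant cell line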;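 also: z relative to plate mean and SD of compound and empty wells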). As to conditions: low glucose. Background: Cellular ATP, detected with luciferase, serves as a proxy for viable cell number.
Setting [4] is: stronger effect = lower value, cell number ratio, induced over uninduced.
Setting [5] is: measured here: relative caspase fold change +Dox/-Dox.
Setting [6] is: measured here: total cells with miR-34 induction, stronger effect = lower value.
Setting [7] is: measured here: total cells without miR-34 induction.
Setting [8] is: MELAS cybrid survival, CellTiter-Glo 48 h, stronger effect = higher value.
The mark [9] stands for this setting: Rieske KO mouse fibroblast survival, CellTiter-Glo 72 h.

Molecules are shown by their SMILES. Where “and” joins values, the source holds several entries; their conditions need not be identical. Identical values can stand only once. Calls of active or inactive are those of the source.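 The calls were made as follows, unless noted: active = compounds whose cell count with miR-34 switched on is under 0.7 times the count with it off; inactive = the rest.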

As to `CN(C)CCOC(=O)COc1ccc(Cl)cc1`, the fold change in assay [1] (setting [4]) is 1.05 (inactive) and 0.847 (inactive) and 0.935 (inactive); in assay [1] (setting [5]), 2.3 and 1.11 and 0.787. In addition, the cell count was 9260 and 9320 and 8720 in assay [1] (setting [6]); 8800 and 11000 and 9330 in assay [1] (setting [7]). For the same molecule, in assay [2], the outcome was inactive. Further, the z-score is -0.229 (inactive) and 0.0507 (inactive) in assay [3] (setting [8]); -0.156 and 1.13 in assay [3] (setting [9]).
Take `NCCS`: the fold change in assay [1] (setting [4]) was 1.1 (inactive) and 0.868 (inactive) and 0.893 (inactive); in assay [1] (setting [5]), 0.51 and 1.42 and 2.94. The cell count in assay [1] (setting [6]) is 11000 and 8060 and 11500; in assay [1] (setting [7]), 9990 and 9290 and 12900. For the same molecule, the outcome in assay [2] was inactive. Also, the results for the z-score in assay [3] (setting [8]) and in assay [3] (setting [9]) were -0.14 (inactive) and -0.336, respectively.
`CCCCCN(CCCCC)C(=O)C(CCC(=O)O)NC(=O)c1ccc(Cl)c(Cl)c1` (centres undefined): the fold change in assay [1] (setting [4]) is 1 (inactive) and 0.871 (inactive) and 0.904 (inactive); in assay [1] (setting [5]), 0.913 and 1.58 and 1.45. Also, the cell count in assay [1] (setting [6]) was 9880 and 9710 and 9580; in assay [1] (setting [7]), 9840 and 11100 and 10600. Further, in assay [2], the molecule was classed as inactive. In addition, the z-score in assay [3] (setting [8]) was 0.699 (inactive) and -0.377 (inactive); in assay [3] (setting [9]), -0.146 and -1.36.
For the molecule `O=C(O)c1ccccc1OP(=O)(O)O`, the fold change in assay [1] (setting [4]) is 0.878 (inactive); in assay [1] (setting [5]) it was 1.05. The cell count was 9100 in assay [1] (setting [6]) and 10400 in assay [1] (setting [7]). The z-score in assay [3] (setting [8]) was 0.629 (inactive); in assay [3] (setting [9]), -0.238.
On to `C[C@]12C[C@H](O)[C@H]3[C@@H](CCC4=CC(=O)CC[C@@]43C)[C@@H]1CC[C@@H]2C(=O)CO`, for which the fold change in assay [1] (setting [4]) was 0.955 (inactive) and 0.755 (inactive) and 0.815 (inactive); in assay [1] (setting [5]), 2.18 and 1.95 and 1.31. The cell count in assay [1] (setting [6]) was 7560 and 6880 and 7400; in assay [1] (setting [7]) it was 7920 and 9120 and 9080. Moreover, the result in assay [2] was inactive. In addition, the z-score in assay [3] (setting [8]) was 0.478 (inactive) and -0.124 (inactive); in assay [3] (setting [9]), -0.146 and 0.938.
Turning to `CO[C@@]1(NC(=O)CSCC#N)C(=O)N2C(C(=O)O)=C(CSc3nnnn3C)CS[C@@H]21`, the fold change in assay [1] (setting [4]) is 1.01 (inactive) and 0.961 (inactive); in assay [1] (setting [5]) it was 1.5 and 1.13. The cell count is 11000 and 9300 in assay [1] (setting [6]); 10900 and 9680 in assay [1] (setting [7]). Moreover, the call in assay [2] was inactive. Further, the z-score in assay [3] (setting [8]) is -0.493 (inactive); in assay [3] (setting [9]), -0.322.
With `Nc1ccc(S(=O)(=O)Nc2nccs2)cc1`, the fold change was 0.93 (inactive) and 0.957 (inactive) and 0.871 (inactive) in assay [1] (setting [4]); 1.04 and 0.824 and 4.44 in assay [1] (setting [5]). Besides, the cell count in assay [1] (setting [6]) is 8630 and 7440 and 10900; in assay [1] (setting [7]), 9270 and 7780 and 12500. For the same molecule, the z-score in assay [3] (setting [8]) is -0.000944 (inactive) and 0.344 (inactive); in assay [3] (setting [9]), -0.264 and 0.18.
Consider `C[N+]1(CCCCC[N+]2(C)CCCC2)CCCC1`, for which the fold change in assay [1] (setting [4]) is 1.07 (inactive) and 0.91 (inactive); in assay [1] (setting [5]), 0.597 and 1.28. Moreover, the cell count in assay [1] (setting [6]) was 10400 and 8690; in assay [1] (setting [7]), 9650 and 9550. Besides, the molecule was called inactive in assay [2]. Besides, the z-score in assay [3] (setting [8]) is 0.607 (inactive); in assay [3] (setting [9]), 0.539.
Regarding `Cc1cc(N)c2ccccc2[n+]1CCCCCCCCCC[n+]1c(C)cc(N)c2ccccc21`, the fold change is 1.04 (inactive) and 0.959 (inactive) in assay [1] (setting [4]); 1.28 and 1.58 in assay [1] (setting [5]). For the same molecule, the cell count was 1900 and 2180 in assay [1] (setting [6]); 1830 and 2270 in assay [1] (setting [7]). For the same molecule, the call in assay [2] was inactive. For the same molecule, the z-score in assay [3] (setting [8]) is -3.39 (inactive); in assay [3] (setting [9]) it was -2.46.
`CN1Cc2c(N)cccc2C(c2ccccc2)C1` (centres undefined): the fold change was 1.2 (inactive) and 0.943 (inactive) and 0.87 (inactive) in assay [1] (setting [4]); 1.05 and 0.932 and 4.35 in assay [1] (setting [5]). In addition, the cell count was 9850 and 8420 and 10600 in assay [1] (setting [6]); 8240 and 8920 and 12100 in assay [1] (setting [7]). The call in assay [2] was inactive. For the same molecule, the z-score in assay [3] (setting [8]) is 0.549 (inactive); in assay [3] (setting [9]), 0.0395.
Regarding `C[N+](C)(C)CCCCCC[N+](C)(C)C`, the fold change was 0.986 (inactive) and 1.01 (inactive) and 0.859 (inactive) in assay [1] (setting [4]); 0.977 and 0.809 and 0.908 in assay [1] (setting [5]). Also, the cell count in assay [1] (setting [6]) is 10300 and 10200 and 8850; in assay [1] (setting [7]), 10500 and 10100 and 10300. In assay [2], the call was inactive. For the same molecule, the results for the z-score in assay [3] (setting [8]) and in assay [3] (setting [9]) were 0.935 (inactive) and 0.174, respectively.
With `C[C@]12C=CC(=O)C=C1CC[C@H]1[C@@H]3C[C@@H](O)[C@](O)(C(=O)CO)[C@@]3(C)C[C@H](O)[C@@]12F`, the fold change in assay [1] (setting [4]) was 0.938 (inactive) and 0.869 (inactive) and 0.939 (inactive); in assay [1] (setting [5]) it was 0.943 and 0.955 and 1.2. Besides, the cell count in assay [1] (setting [6]) is 7680 and 5920 and 7610; in assay [1] (setting [7]), 8190 and 6810 and 8100. In addition, the call in assay [2] was inactive. Also, the z-score was 0.162 (inactive) and 0.389 (inactive) in assay [3] (setting [8]); 0.159 and 0.935 in assay [3] (setting [9]).
Consider `CC(=O)N[C@@H](CS)C(=O)O`, for which the fold change in assay [1] (setting [4]) was 1.05 (inactive) and 0.885 (inactive) and 0.922 (inactive); in assay [1] (setting [5]), 0.401 and 1.12 and 0.735. Besides, the cell count in assay [1] (setting [6]) is 10500 and 7510 and 10400; in assay [1] (setting [7]), 9960 and 8480 and 11200. Besides, the call in assay [2] was inactive. The z-score in assay [3] (setting [8]) is -0.217 (inactive) and 0.201 (inactive); in assay [3] (setting [9]), 0.862 and -0.824.
In the case of `CCc1c(C)[nH]c2c1C(=O)C(CN1CCOCC1)CC2` (centres undefined), the fold change in assay [1] (setting [4]) was 1.14 (inactive) and 0.913 (inactive) and 0.969 (inactive); in assay [1] (setting [5]), 1.35 and 0.853 and 0.538. Besides, the cell count in assay [1] (setting [6]) is 11100 and 9250 and 9310; in assay [1] (setting [7]) it was 9700 and 10100 and 9610. Moreover, in assay [2], the result was inactive. The z-score in assay [3] (setting [8]) was 0.0774 (inactive); in assay [3] (setting [9]) it was -0.448.
Regarding `COc1cnc(NS(=O)(=O)c2ccc(N)cc2)nc1`, the fold change in assay [1] (setting [4]) is 0.943 (inactive) and 0.91 (inactive) and 0.881 (inactive); in assay [1] (setting [5]), 1.15 and 0.841 and 2.64. The cell count in assay [1] (setting [6]) is 9880 and 7410 and 11400; in assay [1] (setting [7]), 10500 and 8140 and 12900. Moreover, the z-score in assay [3] (setting [8]) is -0.122 (inactive) and -0.879 (inactive); in assay [3] (setting [9]), -1.17 and -0.837.
Turning to `CC(C)NNC(=O)c1ccncc1`, the fold change in assay [1] (setting [4]) is 1.01 (inactive) and 0.987 (inactive) and 0.902 (inactive); in assay [1] (setting [5]) it was 0.707 and 0.895 and 1.13. In addition, the cell count in assay [1] (setting [6]) is 10400 and 9260 and 10200; in assay [1] (setting [7]), 10300 and 9380 and 11300. The outcome in assay [2] was inactive. Besides, the z-score in assay [3] (setting [8]) was -0.146 (inactive) and 0.243 (inactive); in assay [3] (setting [9]), -0.0689 and -0.0455.
In the case of `CCN(CC)CCNC(=O)c1cc(S(C)(=O)=O)ccc1OC`, the fold change in assay [1] (setting [4]) was 0.998 (inactive) and 0.882 (inactive) and 0.896 (inactive); in assay [1] (setting [5]), 1.76 and 0.709 and 3.36. Further, the cell count in assay [1] (setting [6]) was 9610 and 9280 and 12200; in assay [1] (setting [7]) it was 9630 and 10500 and 13600. Further, the molecule was called inactive in assay [2]. The z-score is 0.496 (inactive) in assay [3] (setting [8]) and -0.0746 in assay [3] (setting [9]).
Take `O=C(O)c1ccccc1O`: the fold change was 0.935 (inactive) and 0.936 (inactive) in assay [1] (setting [4]); 0.622 and 2.5 in assay [1] (setting [5]). Besides, the cell count is 8100 and 11600 in assay [1] (setting [6]); 8660 and 12400 in assay [1] (setting [7]). In addition, the z-score in assay [3] (setting [8]) was -0.0591 (inactive); in assay [3] (setting [9]), -0.159.
Regarding `Cc1cccc(C)c1NC(=O)C(C)N` (centres undefined), the fold change is 0.975 (inactive) and 0.939 (inactive) and 0.865 (inactive) in assay [1] (setting [4]); 0.988 and 0.663 and 1.75 in assay [1] (setting [5]). The cell count in assay [1] (setting [6]) was 10300 and 9450 and 9090; in assay [1] (setting [7]), 10600 and 10100 and 10500. Moreover, in assay [2], the call was inactive. The z-score in assay [3] (setting [8]) is 0.748 (inactive); in assay [3] (setting [9]) it was 0.421.
